Experimental data taken from PubChem BioAssay AID720514 (Broad Institute, 2013).
Out of some 2,100 compounds screened, about 300 (14%) were called active. Another 2% or so got no clear call; they are omitted.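 How the source made its calls: active means every replicate test run called active, with the signal falling and half-maximal concentration within twice the top valid dose; inconclusive means the replicate test runs disagree in their calls; inactive means every test run inactive, including effects in the opposite direction.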 These entries were drawn from the full list. Potency and affinity values are given separately.

Assay: reduced cellular PGC1a acetyl-lysine signal – cell-based, cherry-picked samples, dose response (AID 720514);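 further: actives lower the acetylation signal so they count as inhibitors of PGC1a acetylation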
Details: U2OS PGC1a acetylation, AlphaLISA, overnight; series mostly up to 19.5 µM

outcome, inactive:
Fc1ccc(CN(Cc2ccccc2)C(c2cccs2)c2nnnn2C2CCCCC2)cc1 (configuration not stated), O=C(NCc1ccc(Cl)cc1)C1CCC(CNc2c(N3CCCC3)c(=O)c2=O)CC1 (configuration not stated), Cc1cccc(Oc2nccc(C(F)(F)F)c2C(=O)Nc2ccc(F)cc2F)c1, c1coc(CN(Cc2cccs2)Cc2nnnn2C2CCCCC2)c1, C[C@@H](c1ccccc1)N1Cc2ccccc2Oc2cc(Br)ccc2S1(=O)=O, CCOC(=O)C1=CC[C@@H](c2ccc(F)cc2)N(S(=O)(=O)c2ccc(C)cc2)[C@H]1c1ccccc1, C=C[C@H]1C(C(=O)OCC)=CC[C@@H](c2ccccc2)N1S(=O)(=O)c1ccc(C)cc1, O=C(Nc1cccnc1)c1ccc(Oc2ccccc2)cc1, Nc1ccc(N2CCCCC2)cc1N1CCCCC1, O=C(Nc1cccnc1)c1ccc(Br)s1, Cc1ccc2[nH]c(=O)c(CN(Cc3ccc4c(c3)OCO4)Cc3nnnn3C3CCCC3)cc2c1, O=C(Nc1ccc(F)cc1)N1CC(=O)N2[C@@H](CO)[C@H](c3ccc(Br)cc3)[C@@H]2C1, O=C(c1ccc(F)cc1)N1CC(=O)N2[C@H](CO)[C@@H](c3ccc(C#CCC4CCCC4)cc3)[C@@H]2C1, CC(C)CC#Cc1ccc([C@@H]2[C@H](CO)N3CCCCN(S(=O)(=O)Cc4ccccc4)C[C@@H]23)cc1, Cc1cccc(OC2(c3ccccc3)OC(=O)c3ccccc32)c1C (configuration not stated), O=C(COc1cccnc1[N+](=O)[O-])NCCc1ccc(Cl)cc1, COc1cccc(-c2ccc(C3[C@@H]4CN(S(=O)(=O)c5cccc(OC)c5)C[C@H]3N4)cc2)c1 (some centres not stated), COc1ccccc1-c1ccc(C2[C@@H]3CN(Cc4cccc(F)c4)C[C@H]2N3)cc1 (some centres not stated), N#Cc1ccccc1S(=O)(=O)N1CCN(Cc2cc3c(cc2Br)OCCO3)CC1, CC(C)(C)c1ccc(NC(=O)N2CCCN(c3ccc([N+](=O)[O-])cn3)CC2)cc1, Cc1ccc(O)c(C(=O)c2cnc3c(c2)CN(CCC(C)C)C(=O)N3)c1, COc1ccc(Cc2nc(-c3ccc(NC(=O)c4cccnc4)cc3)no2)cc1, C=CCn1c(=NC(=O)c2ccc(S(=O)(=O)N3CCCC3)cc2)sc2cc(NC(C)=O)ccc21, CCOCCn1c(CN(Cc2ccccc2)Cc2ccccc2)nc2c1c(=O)[nH]c(=O)n2C, N#Cc1ccc(Oc2cccnc2)cc1C#N, COc1ccc(NC(=O)C(=O)NCCC2CCCCN2S(=O)(=O)c2cccs2)cc1 (configuration not stated), COc1ccccc1-c1ccc2c(c1)C(C)(Cc1ccc(OC(F)(F)F)cc1)C(=O)N2 (configuration not stated), O=C1Nc2cc(S(=O)(=O)N3CCCC3)ccc2N2CCCC12 (configuration not stated), Cc1cc(N2CCC(C(N)=O)CC2)nc(-c2ccccc2)n1, COc1ccc(CNc2ccc(-c3ccc(OC)cc3)nn2)cc1, COc1ccc(C(C)(O)c2nc(-c3ccc(S(C)(=O)=O)cc3)cs2)cc1 (configuration not stated), CCOC(=O)C1=C[C@@H](C(C)C)N(S(=O)(=O)c2ccc(C)cc2)[C@H]1c1ccc(C(F)(F)F)cc1, CCOC(=O)CC(S(=O)(=O)c1ccccc1)S(=O)(=O)c1ccccc1, COc1ccc(CCNCc2ccc(-c3ccccc3)cc2)cc1OC, O=C1C=C(c2cc3ccccc3s2)CCC1, O=C(c1cccs1)N1CCN(c2nnc(-c3ccccc3)c3ccccc23)CC1, N=c1n(CCN2CCCC2)c2ccccc2n1CC(O)c1ccc(Cl)c(Cl)c1 (configuration not stated), O=C(c1ccco1)N1CCN(c2nnc(-c3ccccc3)c3ccccc23)CC1, Cc1cccc2cc(CN(Cc3ccc(F)cc3)Cc3nnnn3C3CCCC3)c(=O)[nH]c12, Oc1ccc(C[C@@H]2CNCCN2CCC23CC4CC(CC(C4)C2)C3)cc1, CCn1nc(C)c(CN2CCc3c([nH]c4ccccc34)C2C(C)(C)C)c1C (configuration not stated), CCOC(=O)C1(Cc2ccccc2)CCN(Cc2cccc(OC)c2O)CC1, Cc1cc(C)c2c(-n3cccc3)c(C(=O)NNS(=O)(=O)c3ccccc3)sc2n1, Cc1cccc(S(=O)(=O)N(C)C[C@@H]2OCc3cn(nn3)CCCC(=O)N([C@H](C)CO)C[C@H]2C)c1, C[C@H]1CN([C@@H](C)CO)C(=O)CCCn2cc(nn2)CO[C@H]1CN(C)S(=O)(=O)c1ccc(Cl)cc1, CC(=O)CCS(=O)(=O)c1ccc(C)c(C)c1, O=C(C[C@@H]1C[C@@H]2c3cc(NC(=O)Nc4ccccc4F)ccc3O[C@@H]2[C@@H](CO)O1)NCc1ccc(Oc2ccccc2)cc1, COC(=O)C[C@@H]1C[C@H]2c3cc(NC(=O)Nc4ccc(C(F)(F)F)cc4)ccc3O[C@H]2[C@H](CO)O1, COc1ccc(CCNC(=O)COc2ccc(S(=O)(=O)N3CCCC3)cc2)cc1, COc1ccc(CC(CC(=O)O)C(=O)Nc2ccc(OC)cc2)cc1 (configuration not stated), CCn1c(SC/C=C/c2ccccc2)nnc1-c1cccs1, CC(=O)c1c(-c2ccccc2)[nH]c2ccccc12, CC(=O)c1ccc(N2CCN(C(=O)C(=O)c3c(C)[nH]c4ccccc34)CC2)cc1, O=C(Nc1cccc(S(=O)(=O)N2CCOCC2)c1)c1ccco1, O=C(Nc1ccc2c(c1)OCO2)C1CCN(c2ccc(S(=O)(=O)N3CCOCC3)cc2)CC1, O=C(CC1SC(=NCc2ccccc2)NC1=O)Nc1ccccc1 (configuration not stated), O=C(CC1CC1)N[C@@H]1CC[C@H](CCNS(=O)(=O)c2ccc(Cl)cc2)O[C@H]1CO, COc1cc(Cn2c(N)c(C#N)c3nc4ccccc4nc32)cc(OC)c1, COC(=O)CSc1nc(-c2ccccc2)cc(-c2ccco2)c1C#N, CCC(C)(C)n1nnnc1CN(Cc1ccc(Cl)cc1)Cc1ccco1, O=C(/C=C/Sc1ncn[nH]1)c1ccc(Cl)cc1, Cc1sc(NC(=O)c2cccs2)nc1-c1ccccc1, CN1CCN(C(=O)CSc2nc(-c3cccs3)cc(-c3cccs3)c2C#N)CC1, CC(=O)c1ccc(OCC(=O)OCC(=O)Nc2sccc2C(N)=O)cc1, CCOC(=O)c1c(NC(=O)CSc2cn(CC)c3ccccc23)sc2c1CCC2, CCOC(=O)c1nc(S(C)(=O)=O)ncc1Cl, O=C(c1ccc(NC(=O)C2(c3ccccc3)CCOCC2)cc1)N1CCOCC1, CCOC(=O)c1c(NC(=O)c2ccoc2C)sc2c1CCC2, CC1CCCN(Cc2c(O)ccc3c(=O)c(-c4nc5ccccc5s4)c(N)oc23)C1 (configuration not stated), CC(C)NC(=O)NCC[C@H]1CC[C@H](NC(=O)c2ccc(F)cc2)[C@H](CO)O1, Cc1ccccc1S(=O)(=O)NCC[C@@H]1CC[C@H](NC(=O)C2CCOCC2)[C@@H](CO)O1, CCC(C)(CC(=O)O)CC(=O)Nc1cc(C(F)(F)F)cc(C(F)(F)F)c1 (configuration not stated), COc1ccc(-c2nc3c(C)cc(Br)cn3c2Cc2ccc(C)cc2)cc1OC, COc1cc(C)c(CN2CCN(S(=O)(=O)c3ccc(Cl)s3)CC2)cc1OC, O=C(CN1CCC(n2nnc3cc(F)ccc32)CC1)Nc1ccc2c(c1)CCC2, CCOC(=O)C1=C[C@@H](C(C)(C)C)N(S(=O)(=O)c2ccc(C)cc2)[C@H]1c1cccc2ccccc12, Cc1ccccc1S(=O)(=O)N[C@@H]1CC[C@@H](CCn2cc(Cc3ccccc3)nn2)O[C@H]1CO, CC(C)(C)C(=O)Nc1sc2c(c1-c1nc3ccccc3[nH]1)CCCC2, CC(Sc1nc2ccccc2s1)C(=O)NC1CCCc2ccccc21 (configuration not stated), Cc1ccc(CNC(=O)C2CC(c3ccc([N+](=O)[O-])cc3)=NO2)cc1 (configuration not stated), Cc1coc2cc3oc(=O)c(CCC(=O)NC4CC4)c(C)c3cc12, Cc1ccccc1-c1ccc([C@@H]2[C@H](CO)N3CCCCN(C(=O)Nc4cccc(F)c4)C[C@@H]23)cc1, CCOC(=O)c1ccccc1NS(=O)(=O)c1ccc(OCC)cc1, CCOc1ccc(N(C)S(=O)(=O)c2cc(-c3cc(C)no3)ccc2OC)cc1, COc1ccc(NC(=O)CSC2CC(=O)N(c3ccc4c(c3)OCCO4)C2=O)cc1 (configuration not stated), COc1ccc(N(C(=O)c2snc(C(N)=O)c2N)C(C(=O)NC2CCCCC2)c2ccc(C)o2)cc1 (configuration not stated), CC(C)C(OC(=O)c1cccs1)C(=O)NC1CCCCC1 (configuration not stated), COc1ccc(N(C(=O)c2snc(C(N)=O)c2N)C(C(=O)NC2CCCC2)c2ccco2)c(OC)c1 (configuration not stated), COc1ccc(N(C(=O)c2csnn2)C(C(=O)NC2CCCC2)c2cccs2)cc1 (configuration not stated), COc1ccc(N(C(=O)c2snc(C(N)=O)c2N)C(C(=O)NC2CCCCC2)c2ccc(F)cc2)c(OC)c1 (configuration not stated), C[C@@H]1CN([C@H](C)CO)C(=O)c2c(c3ccccc3n2C)-c2ccccc2CO[C@@H]1CN(C)C(=O)c1ccc(F)cc1, Oc1ccc(Nc2nnc(-c3ccc(O)cc3)c3ccccc23)cc1, O=C(CC1SC(=Nc2ccc3c(c2)OCCO3)NC1=O)Nc1ccc(F)cc1F (configuration not stated), CCOC(=O)C1=C[C@@H](C(C)(C)C)N(S(=O)(=O)c2ccc(C)cc2)[C@H]1c1ccccc1, CC(C)(C)n1nnnc1CN(Cc1ccc(F)cc1)Cc1ccco1, CCOC(=O)c1c(C)n(C)c2ccc(OCC(O)Cn3nc(C)c(Br)c3C)cc12 (configuration not stated), CCOC(=O)c1c(CN2CCN(CC#N)CC2)n(C)c2cc(Br)c(OC)cc12
